Measured values taken from PMC11006913.
Changes are numbered by the printed parent chain.

biological target: ALX3 (Homo sapiens, UniProt O95076 139-225, N203Q); assay: PBM; 200 nM protein, PBS; settings: dsDNA, one strand shown
Sequence (O95076 139-225 N203Q): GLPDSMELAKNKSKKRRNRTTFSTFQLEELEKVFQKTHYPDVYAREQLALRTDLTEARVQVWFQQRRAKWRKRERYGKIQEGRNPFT

| Sequence | binding signal |
| --- | --- |
| GCAGCTGC | 7.82 upbm affinity estimate (log intensity, higher = more binding, comparable within an allelic series) |
| CCAGGGGC | 7.67 upbm affinity estimate (log intensity, higher = more binding, comparable within an allelic series) |

biological target: T1, SIX6 (Homo sapiens, UniProt O95475 114-200, T165A); assay: PBM; 200 nM protein, PBS; settings: dsDNA, one strand shown
T1 sequence: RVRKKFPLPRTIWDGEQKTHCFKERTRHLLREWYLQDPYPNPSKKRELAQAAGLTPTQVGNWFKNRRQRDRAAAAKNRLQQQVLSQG

| Sequence | binding signal |
| --- | --- |
| AGGTGCCC | 8.85 upbm affinity estimate (log intensity, higher = more binding, comparable within an allelic series) |
| CGCACCGC | 8.98 upbm affinity estimate (log intensity, higher = more binding, comparable within an allelic series) |
| GCAGCTGC | 9.05 upbm affinity estimate (log intensity, higher = more binding, comparable within an allelic series) |
| CTGCTGGC | 8.81 upbm affinity estimate (log intensity, higher = more binding, comparable within an allelic series) |
| AGACTATC | 10.1 upbm affinity estimate (log intensity, higher = more binding, comparable within an allelic series) |
| CCAGGGGC | 8.82 upbm affinity estimate (log intensity, higher = more binding, comparable within an allelic series) |
| GGGGCCCC | 9.03 upbm affinity estimate (log intensity, higher = more binding, comparable within an allelic series) |
| CCGTCGCC | 8.74 upbm affinity estimate (log intensity, higher = more binding, comparable within an allelic series) |
| CACGCCCC | 9.17 upbm affinity estimate (log intensity, higher = more binding, comparable within an allelic series) |
| ACGCAACG | 9.14 upbm affinity estimate (log intensity, higher = more binding, comparable within an allelic series) |

biological target: PITX2 (Homo sapiens, UniProt Q99697 72-157); assay: PBM; 200 nM protein, PBS; settings: dsDNA, one strand shown

| Sequence | binding signal |
| --- | --- |
| GGGGACCC | 7.78 upbm affinity estimate (log intensity, higher = more binding, comparable within an allelic series) |
| GTGGATTA | 13.2 upbm affinity estimate (log intensity, higher = more binding, comparable within an allelic series) |
| CAGATTAA | 12.5 upbm affinity estimate (log intensity, higher = more binding, comparable within an allelic series) |
| GGATTACA | 12.8 upbm affinity estimate (log intensity, higher = more binding, comparable within an allelic series) |
| CAGATTAG | 12.3 upbm affinity estimate (log intensity, higher = more binding, comparable within an allelic series) |
| GCAGATTA | 12.3 upbm affinity estimate (log intensity, higher = more binding, comparable within an allelic series) |
| AGATTAGC | 12.5 upbm affinity estimate (log intensity, higher = more binding, comparable within an allelic series) |
| GCCCGGGC | 8.05 upbm affinity estimate (log intensity, higher = more binding, comparable within an allelic series) |

biological target: HOXC9 (Homo sapiens, UniProt P31274 178-260, R193K); assay: PBM; 200 nM protein, PBS; settings: dsDNA, one strand shown
Sequence (P31274 178-260 R193K): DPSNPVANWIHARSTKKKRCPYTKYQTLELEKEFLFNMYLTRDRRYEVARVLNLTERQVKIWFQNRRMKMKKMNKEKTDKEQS

| Sequence | binding signal |
| --- | --- |
| GGGGACCC | 9.41 upbm affinity estimate (log intensity, higher = more binding, comparable within an allelic series) |
| GACGCGTC | 9.46 upbm affinity estimate (log intensity, higher = more binding, comparable within an allelic series) |
| ATATTAAT | 12.5 upbm affinity estimate (log intensity, higher = more binding, comparable within an allelic series) |
| AGGGGACC | 9.54 upbm affinity estimate (log intensity, higher = more binding, comparable within an allelic series) |
| ATTTATGG | 12.8 upbm affinity estimate (log intensity, higher = more binding, comparable within an allelic series) |
| ATTATCTC | 11.4 upbm affinity estimate (log intensity, higher = more binding, comparable within an allelic series) |
| ACCAGCCC | 9.71 upbm affinity estimate (log intensity, higher = more binding, comparable within an allelic series) |

biological target: HOXA2 (Homo sapiens, UniProt O43364 129-215, R185K); assay: PBM; 200 nM protein, PBS; settings: dsDNA, one strand shown
Sequence (O43364 129-215 R185K): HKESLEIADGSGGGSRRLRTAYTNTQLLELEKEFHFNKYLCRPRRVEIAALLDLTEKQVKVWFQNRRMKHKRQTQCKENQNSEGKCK

| Sequence | binding signal |
| --- | --- |
| GCAGCTGC | 10.3 upbm affinity estimate (log intensity, higher = more binding, comparable within an allelic series) |
| CCAGGGGC | 10.2 upbm affinity estimate (log intensity, higher = more binding, comparable within an allelic series) |
| GGGGCCCC | 10.2 upbm affinity estimate (log intensity, higher = more binding, comparable within an allelic series) |
| GCCCGGGC | 9.77 upbm affinity estimate (log intensity, higher = more binding, comparable within an allelic series) |

biological target: HOXA4 (Homo sapiens, UniProt Q00056 201-287); assay: PBM; 200 nM protein, PBS; settings: dsDNA, one strand shown
Sequence (Q00056 201-287): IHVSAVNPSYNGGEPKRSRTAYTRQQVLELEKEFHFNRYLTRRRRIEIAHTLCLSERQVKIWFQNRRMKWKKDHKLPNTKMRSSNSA

| Sequence | binding signal |
| --- | --- |
| GTGGATTA | 10.8 upbm affinity estimate (log intensity, higher = more binding, comparable within an allelic series) |
| CACGCCCC | 9.74 upbm affinity estimate (log intensity, higher = more binding, comparable within an allelic series) |
| GGGGCTCA | 9.76 upbm affinity estimate (log intensity, higher = more binding, comparable within an allelic series) |
| CCCGTCCC | 9.89 upbm affinity estimate (log intensity, higher = more binding, comparable within an allelic series) |

biological target: HOXC10 (Homo sapiens, UniProt Q9NYD6 254-340, K271E); assay: PBM; 200 nM protein, PBS; settings: dsDNA, one strand shown
Sequence (Q9NYD6 254-340 K271E): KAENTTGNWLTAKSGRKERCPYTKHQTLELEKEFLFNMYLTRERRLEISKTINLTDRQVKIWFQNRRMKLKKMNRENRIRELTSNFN

| Sequence | binding signal |
| --- | --- |
| ATATTAAT | 11.8 upbm affinity estimate (log intensity, higher = more binding, comparable within an allelic series) |
| CTGCTGGC | 9.97 upbm affinity estimate (log intensity, higher = more binding, comparable within an allelic series) |
| ATTTATGG | 11.7 upbm affinity estimate (log intensity, higher = more binding, comparable within an allelic series) |
| GCCCGGGC | 10.1 upbm affinity estimate (log intensity, higher = more binding, comparable within an allelic series) |

biological target: T2, SIX6 (Homo sapiens, UniProt O95475 114-200, L167V); assay: PBM; 200 nM protein, PBS; settings: dsDNA, one strand shown
T2 sequence: T1 sequence with A52T, L54V

| Sequence | binding signal |
| --- | --- |
| AGGTGCCC | 8.9 upbm affinity estimate (log intensity, higher = more binding, comparable within an allelic series) |
| CGCACCGC | 8.96 upbm affinity estimate (log intensity, higher = more binding, comparable within an allelic series) |
| GCAGCTGC | 9.06 upbm affinity estimate (log intensity, higher = more binding, comparable within an allelic series) |
| CTGCTGGC | 8.93 upbm affinity estimate (log intensity, higher = more binding, comparable within an allelic series) |
| AGACTATC | 10 upbm affinity estimate (log intensity, higher = more binding, comparable within an allelic series) |
| CCAGGGGC | 8.8 upbm affinity estimate (log intensity, higher = more binding, comparable within an allelic series) |
| GGGGCCCC | 8.99 upbm affinity estimate (log intensity, higher = more binding, comparable within an allelic series) |
| CCGTCGCC | 8.83 upbm affinity estimate (log intensity, higher = more binding, comparable within an allelic series) |
| CACGCCCC | 8.99 upbm affinity estimate (log intensity, higher = more binding, comparable within an allelic series) |
| ACGCAACG | 9.19 upbm affinity estimate (log intensity, higher = more binding, comparable within an allelic series) |

biological target: T3, SIX6 (Homo sapiens, UniProt O95475 114-200); assay: PBM; 200 nM protein, PBS; settings: dsDNA, one strand shown
T3 sequence: T1 sequence with A52T

| Sequence | binding signal |
| --- | --- |
| AGGTGCCC | 8.78 upbm affinity estimate (log intensity, higher = more binding, comparable within an allelic series) |
| CGCACCGC | 8.97 upbm affinity estimate (log intensity, higher = more binding, comparable within an allelic series) |
| GCAGCTGC | 9.1 upbm affinity estimate (log intensity, higher = more binding, comparable within an allelic series) |
| CTGCTGGC | 8.83 upbm affinity estimate (log intensity, higher = more binding, comparable within an allelic series) |
| AGACTATC | 10.2 upbm affinity estimate (log intensity, higher = more binding, comparable within an allelic series) |
| CCAGGGGC | 8.88 upbm affinity estimate (log intensity, higher = more binding, comparable within an allelic series) |
| GGGGCCCC | 8.93 upbm affinity estimate (log intensity, higher = more binding, comparable within an allelic series) |
| CCGTCGCC | 8.87 upbm affinity estimate (log intensity, higher = more binding, comparable within an allelic series) |
| CACGCCCC | 9.08 upbm affinity estimate (log intensity, higher = more binding, comparable within an allelic series) |
| CCCTGATC | 10.2 upbm affinity estimate (log intensity, higher = more binding, comparable within an allelic series) |
| ACGCAACG | 9.12 upbm affinity estimate (log intensity, higher = more binding, comparable within an allelic series) |

biological target: T4, SIX6 (Homo sapiens, UniProt O95475 114-200, T165I); assay: PBM; 200 nM protein, PBS; settings: dsDNA, one strand shown
T4 sequence: T1 sequence with A52I

| Sequence | binding signal |
| --- | --- |
| AGGTGCCC | 8.87 upbm affinity estimate (log intensity, higher = more binding, comparable within an allelic series) |
| CGCACCGC | 8.85 upbm affinity estimate (log intensity, higher = more binding, comparable within an allelic series) |
| GCAGCTGC | 9.05 upbm affinity estimate (log intensity, higher = more binding, comparable within an allelic series) |
| CTGCTGGC | 8.82 upbm affinity estimate (log intensity, higher = more binding, comparable within an allelic series) |
| AGACTATC | 10.1 upbm affinity estimate (log intensity, higher = more binding, comparable within an allelic series) |
| CCAGGGGC | 8.84 upbm affinity estimate (log intensity, higher = more binding, comparable within an allelic series) |
| GGGGCCCC | 8.97 upbm affinity estimate (log intensity, higher = more binding, comparable within an allelic series) |
| CCGTCGCC | 8.79 upbm affinity estimate (log intensity, higher = more binding, comparable within an allelic series) |
| CACGCCCC | 9.05 upbm affinity estimate (log intensity, higher = more binding, comparable within an allelic series) |
| ACGCAACG | 9.12 upbm affinity estimate (log intensity, higher = more binding, comparable within an allelic series) |

biological target: HOXB9 (Homo sapiens, UniProt P17482 171-250, R186Q); assay: PBM; 200 nM protein, PBS; settings: dsDNA, one strand shown
Sequence (P17482 171-250 R186Q): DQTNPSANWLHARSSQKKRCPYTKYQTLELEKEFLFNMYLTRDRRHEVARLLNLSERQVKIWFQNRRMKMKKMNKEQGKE

| Sequence | binding signal |
| --- | --- |
| ATATTAAT | 11.5 upbm affinity estimate (log intensity, higher = more binding, comparable within an allelic series) |
| GGATTACA | 9.52 upbm affinity estimate (log intensity, higher = more binding, comparable within an allelic series) |
| ATTTATGG | 11.8 upbm affinity estimate (log intensity, higher = more binding, comparable within an allelic series) |
| CCAGGGGC | 8.39 upbm affinity estimate (log intensity, higher = more binding, comparable within an allelic series) |
| GGGGCCCC | 8.63 upbm affinity estimate (log intensity, higher = more binding, comparable within an allelic series) |
| CACGCCCC | 8.47 upbm affinity estimate (log intensity, higher = more binding, comparable within an allelic series) |

biological target: HOXC9 (Homo sapiens, UniProt P31274 178-260, R222W); assay: PBM; 200 nM protein, PBS; settings: dsDNA, one strand shown
Sequence (P31274 178-260 R222W): as the sequence (P31274 178-260 R193K) above, with K16R, R45W counted along it

| Sequence | binding signal |
| --- | --- |
| GGGGACCC | 9.52 upbm affinity estimate (log intensity, higher = more binding, comparable within an allelic series) |
| GACGCGTC | 9.62 upbm affinity estimate (log intensity, higher = more binding, comparable within an allelic series) |
| ATATTAAT | 11.1 upbm affinity estimate (log intensity, higher = more binding, comparable within an allelic series) |
| AGGGGACC | 9.53 upbm affinity estimate (log intensity, higher = more binding, comparable within an allelic series) |
| ATTTATGG | 11.2 upbm affinity estimate (log intensity, higher = more binding, comparable within an allelic series) |
| ACCAGCCC | 9.62 upbm affinity estimate (log intensity, higher = more binding, comparable within an allelic series) |

biological target: HOXA2 (Homo sapiens, UniProt O43364 129-215, Y150S); assay: PBM; 200 nM protein, PBS; settings: dsDNA, one strand shown
Sequence (O43364 129-215 Y150S): as the sequence (O43364 129-215 R185K) above, with Y22S, K57R counted along it

| Sequence | binding signal |
| --- | --- |
| GCAGCTGC | 10.3 upbm affinity estimate (log intensity, higher = more binding, comparable within an allelic series) |
| CCAGGGGC | 10.3 upbm affinity estimate (log intensity, higher = more binding, comparable within an allelic series) |
| GGGGCCCC | 10.5 upbm affinity estimate (log intensity, higher = more binding, comparable within an allelic series) |
| GCCCGGGC | 10.4 upbm affinity estimate (log intensity, higher = more binding, comparable within an allelic series) |
